From PubChem BioAssay (EPA / NIEHS) come the findings set out here.

A short description of experiment [1]: TOX21_p53_BLA_p2_viability: Viability Assessment in the Tox21 HCT-116 p53 Agonism Beta-lactamase Assay, Phase 2 (AID 2283591).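 Also: compound exposure lasted 16 h at 37 °C; actives lower the ATP signal meaning cytotoxicity.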 In short, it runs like this: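 Cytotoxicity readout: CellTiter-Glo ATP luminescence, 30 min at room temperature, after the beta-lactamase read. Cells were HCT116 exposed 16 h at 37C to compounds pin-transferred at 217-fold dilution from DMSO stocks.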

Experiment [2] in a line: TOX21_p53_BLA_p3_viability: Viability Assessment in the Tox21 HCT-116 p53 Agonism Beta-lactamase Assay, Phase 3 (AID 2283593).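 Also: cells exposed to compound for 16 h before reading.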 Summed up:
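Cellular ATP was quantified by CellTiter-Glo luminescence, read after 30 min at room temperature. Beforehand, HCT116 cells (4000/well) received compound 5 h post-seeding, 217-fold diluted from DMSO, then incubated 16 h at 37C.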

For experiment [3], the target named is Cellular tumor antigen p53 (Homo sapiens) (UniProt P04637). Put plainly: TOX21_p53_BLA_p3_ratio: Tox21 HCT-116 p53 Agonism Beta-lactamase Assay, Ratio, Phase 3 (AID 2283596). In short, it runs like this:
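Cells were seeded at 4000/well, rested 5 h at 37C, then dosed with DMSO compound solutions (217-fold dilution) for 16 h. CCF4-AM substrate was loaded for 2 h at room temperature, and the 460/530 nm emission ratio was fitted for gain of signal versus DMSO.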

The nature of experiment [4]: TOX21_p53_BLA_p4_viability: Viability Assessment in the Tox21 HCT-116 p53 Agonism Beta-lactamase Assay, Phase 4 (AID 2283597).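 Also: hits lower the luminescence signal meaning cytotoxicity.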 Summed up:
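Readout: ATP luminescence (CellTiter-Glo), measured 30 min after reagent addition at RT. The reagent followed a 2 h CCF4-AM incubation, and the cells had been exposed to compound for 16 h at 37C.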

Experiment [5] is described as follows: TOX21_p53_BLA_p5_viability: Viability Assessment in the Tox21 HCT-116 p53 Agonism Beta-lactamase Assay, Phase 5 (AID 2283600). In short, it runs like this: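 Workflow: seed 4000 cells per well, wait 5 h, add compounds (DMSO, 217-fold dilution), incubate 16 h, load CCF4-AM 2 h, add CellTiter-Glo, read luminescence after 30 min.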
The target in experiment [6] is Cellular tumor antigen p53 (Homo sapiens) (UniProt P04637). The experiment in a line: TOX21_p53_BLA_p4_ratio: Tox21 HCT-116 p53 Agonism Beta-lactamase Assay, Ratio, Phase 4 (AID 2283601). Summed up: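 Signal is the blue/green (460nm/530nm) ratio of cleaved versus uncleaved CCF4-AM substrate, read after 2 h substrate loading. Cells were HCT116 carrying the p53-responsive beta-lactamase reporter, dosed 16 h at 37C, 5% CO2; CellTiter-Glo measured in parallel.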
Chain of Cellular tumor antigen p53 (Homo sapiens) (P04637 whole entry, looked up): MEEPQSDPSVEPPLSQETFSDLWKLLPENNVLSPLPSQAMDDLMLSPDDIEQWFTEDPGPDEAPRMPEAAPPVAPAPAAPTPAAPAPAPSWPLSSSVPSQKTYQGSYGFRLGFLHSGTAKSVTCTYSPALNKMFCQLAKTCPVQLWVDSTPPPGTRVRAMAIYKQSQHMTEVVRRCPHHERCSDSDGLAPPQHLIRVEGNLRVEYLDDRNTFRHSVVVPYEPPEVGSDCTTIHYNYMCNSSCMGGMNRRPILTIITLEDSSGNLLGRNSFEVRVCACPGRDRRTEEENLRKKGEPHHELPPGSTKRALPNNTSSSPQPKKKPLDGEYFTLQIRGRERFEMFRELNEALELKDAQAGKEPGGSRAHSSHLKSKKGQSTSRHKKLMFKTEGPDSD

For experiment [7] the target is unchanged. The experiment in a line: TOX21_p53_BLA_p5_ratio: Tox21 HCT-116 p53 Agonism Beta-lactamase Assay, Ratio, Phase 5 (AID 2283599). Summed up:
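Beta-lactamase reporter ratio (blue 460 nm over green 530 nm, 405 nm excitation) after 2 h CCF4-AM loading, in HCT-116 cells exposed 16 h at 37 C to compounds pinned at 217-fold dilution. Increases relative to DMSO baseline scored.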

The nature of experiment [8]: CCTE_Harrill_HTTr_Viability_MCF7: CCTE's 6-hour Cell Viability Assessment for the High-Throughput Transcriptomics (HTTr) Platform, in MCF-7 cells cultured in DMEM + 10% fetal bovine serum, Harrill Lab (AID 2284010; active = hit-call score of the fitted dose curve at least 0.9, where 1 is the maximum; inactive = score below 0.9). Summed up: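 Eight-point concentration series, six-hour exposure. Propidium iodide exclusion imaged to assess membrane integrity as a cytotoxicity readout; bidirectional fitting was done with DMSO as negative control and activity baseline.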

The nature of experiment [9]: CCTE_Harrill_HTTr_Apoptosis_MCF7: CCTE's 6-hour Apoptosis Assessment for the High-Throughput Transcriptomics (HTTr) Platform, in MCF-7 cells cultured in DMEM + 10% fetal bovine serum, Harrill Lab (AID 2284011; active = hit-call score of the fitted dose curve at least 0.9, where 1 is the maximum; inactive = score below 0.9). Summed up: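 MCF-7 (DMEM + 10% FBS), 384-well; 8-pt dilution series, 6 h chemical exposure; caspase-3/7 activation via CellEvent Caspase 3/7 Green, HCI; bidirectional fit vs DMSO.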

Experiment [10] can be described thus: CCTE_Harrill_HTTr_CellCount_MCF7: CCTE's Cell Proliferation Assessment for the High-Throughput Transcriptomics (HTTr) Platform, Harrill Lab (AID 2284012).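 Also: intended direction is loss of nuclei count meaning fewer cells.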 In short, it runs like this: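 For this full-screen endpoint, MCF-7 cultures received eight compound dilutions for six hours. Well nuclei counts from Hoechst imaging were analyzed relative to DMSO.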
Experiment [11] in a line: TAMU_PeakParms_SingleDonor1434_Chronotropy: Texas A&M University (TAMU) 1.5-hr Human Induced Pluripotent Stem Cell (iPSC)-derived Cardiomyocytes Calcium (Ca+2) Flux Assay for Cardiotoxicity: Chronotropy (changes in peak frequency) (AID 2284217; active = hit-call score of the fitted dose curve at least 0.9, where 1 is the maximum; inactive = score below 0.9). Particulars: actives raise or lower the signal. Summed up:
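Using fluorescent Ca2+ flux, average beats per second are measured in human iPSC-derived cardiomyocytes treated 90 min (0.5% DMSO vehicle, 0.2–100 uM). Non-beating data points are removed; activity is modeled in both directions relative to DMSO controls.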

A short description of experiment [12]: TAMU_HCS_1.5hr_SingleDonor1434_Cytotoxicity: Cytotoxicity Assessment using High-content Screening (HCS) Fluorescent Imaging for the Texas A&M University (TAMU) 1.5-hr Human Induced Pluripotent Stem Cell (iPSC)-derived Cardiotoxicity Assay (AID 2284234). Summed up:
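Nuclear counts from Hoechst 33342 imaging define cytotoxicity here, with EC10 (10% cell-count loss relative to DMSO) as point of departure. iPSC cardiomyocytes received 0.2-100 uM test chemical in 0.5% DMSO for 1.5 h at 37 C.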

Experiment [13] can be described thus: TAMU_PeakParms_SingleDonor1434_QT: Texas A&M University (TAMU) 1.5-hr Human Induced Pluripotent Stem Cell (iPSC)-derived Cardiomyocytes Calcium (Ca+2) Flux Assay for Cardiotoxicity: QT (decay-rise ratio) (AID 2284235). In short, it runs like this:
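Decay/rise ratio of calcium-flux fluorescence scored after 90 min exposure (37C) of donor 1434 iPSC cardiomyocytes to 0.2–100 uM (0.5% DMSO). Beat-cessation and severe-notch points removed; POD is EC05, a 5% rise over DMSO.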

A short description of experiment [14]: TAMU_PeakParms_SingleDonor1434_Asystole: Texas A&M University (TAMU) 1.5-hr Human Induced Pluripotent Stem Cell (iPSC)-derived Cardiomyocytes Calcium (Ca+2) Flux Assay for Cardiotoxicity: Asystole (quiescence of beating) (AID 2284328). Summed up: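 Average Ca2+-flux peak frequency (beats/s) was recorded in single-donor iPSC-derived cardiomyocytes after 90 min exposure (0.2–100 uM final, 0.5% DMSO). Asystole POD set as EC95 against DMSO, no preprocessing.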

The next experiment addresses PGR (gene 5241) (UniProt P06401). Put plainly: TOX21_PR_BLA_Followup_Antagonist_ratio: Tox21 HEK293 Progesterone Receptor (PR) Antagonism Beta-lactamase Follow-Up Assay, Ratio (AID 2283934).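 Also: PR-UAS-bla HEK293T cells stimulated with 1 nM R5020 agonist for 16 hr.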 Summed up:
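Measured in PR-UAS-bla HEK293T cells co-treated with compound and 1 nM promegestone for 16 hr; beta-lactamase ratio read after 2 h FRET substrate loading, with parallel CellTiter-Glo cytotoxicity.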

Experiment [15] can be described thus: TOX21_PR_BLA_Followup_Agonist_viability: Viability Assessment in the Tox21 HEK293 Progesterone Receptor (PR) Agonism Beta-lactamase Follow-Up Assay (AID 2283935).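 Also: signal loss means lower viability so actives are cytotoxic.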 Summed up:
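Viability is read as CellTiter-Glo luminescence, where loss of signal indicates cytotoxicity. The cells are PR-UAS-bla HEK293T given compounds for 16 hr at 37C and 5% CO2, in the same wells used for the bla readout.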

Experiment [16] in a line: TOX21_PR_LUC_Followup_Agonist_viability: Viability Assessment in the Tox21 HEK293 Progesterone Receptor (PR) Agonism Luciferase Follow-Up Assay (AID 2283941).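 Also: loss of signal means cytotoxicity so actives lower viability.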 In short, it runs like this:
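Seeding: HEK293-PR-A-luc, 3,000 cells/well, 5 h at 37C. Treatment: compound in DMSO, 16 h, 37C. Read: CellTiter-Glo ATP luminescence, signal loss taken as lower viability.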

Records with an inconclusive call do not appear. Where a structure was tested more than once in an assay, its records may differ in their call. Active and inactive are the calls of the source. The calls were made as follows, unless noted: active = hit-call score of the fitted dose curve at least 0.9, where 1 is the maximum; inconclusive = response in the unintended direction; inactive = score below 0.9.

A word on the AC50: it is the concentration at which the activity in the assay is half-maximal.

Chain of PGR (gene 5241) (P06401 whole entry, looked up): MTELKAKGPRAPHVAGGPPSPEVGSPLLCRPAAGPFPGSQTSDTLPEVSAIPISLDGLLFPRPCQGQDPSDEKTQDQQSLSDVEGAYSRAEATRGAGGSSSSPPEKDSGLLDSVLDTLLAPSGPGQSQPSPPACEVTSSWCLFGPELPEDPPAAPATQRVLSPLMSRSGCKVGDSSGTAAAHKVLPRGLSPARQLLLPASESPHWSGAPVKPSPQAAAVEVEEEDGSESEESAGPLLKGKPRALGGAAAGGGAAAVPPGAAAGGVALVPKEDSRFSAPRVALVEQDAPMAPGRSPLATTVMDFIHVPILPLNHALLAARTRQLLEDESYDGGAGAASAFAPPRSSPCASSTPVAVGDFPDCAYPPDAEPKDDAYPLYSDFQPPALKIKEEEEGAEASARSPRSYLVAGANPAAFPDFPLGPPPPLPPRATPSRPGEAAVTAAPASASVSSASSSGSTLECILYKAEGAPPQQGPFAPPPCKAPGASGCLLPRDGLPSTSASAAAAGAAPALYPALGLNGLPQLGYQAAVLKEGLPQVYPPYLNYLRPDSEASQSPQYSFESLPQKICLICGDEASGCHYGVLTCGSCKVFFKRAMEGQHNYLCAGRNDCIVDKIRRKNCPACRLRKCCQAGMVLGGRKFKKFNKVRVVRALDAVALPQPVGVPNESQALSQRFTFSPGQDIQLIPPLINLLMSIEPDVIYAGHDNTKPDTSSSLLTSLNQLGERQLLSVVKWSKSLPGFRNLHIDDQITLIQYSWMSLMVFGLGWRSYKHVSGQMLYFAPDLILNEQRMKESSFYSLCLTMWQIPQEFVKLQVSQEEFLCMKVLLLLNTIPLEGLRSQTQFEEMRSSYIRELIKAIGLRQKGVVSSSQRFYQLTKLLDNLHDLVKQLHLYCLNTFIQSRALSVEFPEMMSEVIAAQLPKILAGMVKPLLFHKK

As to `Nc1ccc(NC(=O)c2ccc(N)cc2)cc1`, the compound was called inactive in experiment [1], in experiment [2], in experiment [3], in experiment [4], in [5] and in experiment [6].
With `CCOC(=O)c1cccnc1`, the outcome in [1], in experiment [2], in [3], in [4], in [7] and in experiment [6] was inactive.
Regarding `CC(C)OC(=O)c1cc2c(OCC(O)CNC(C)(C)C)cccc2[nH]1` (stereo not given), the call in experiment [1], in experiment [2], in experiment [3], in [4] and in experiment [5] was inactive.
With `C[C@@H]1C[C@H]2[C@@H]3CCC4=CC(=O)C=C[C@]4(C)[C@@]3(F)[C@@H](O)C[C@]2(C)[C@H]1C(=O)CO`, the call in experiment [1], in experiment [2], in experiment [3] and in experiment [7] was inactive.
Regarding `Nc1nc2c(c(=O)[nH]1)N(C=O)C(CNc1ccc(C(=O)N[C@@H](CCC(=O)O)C(=O)O)cc1)CN2` (stereo not given in full), the compound was classed as inactive in experiment [1], in experiment [2], in experiment [3], in experiment [7] and in experiment [6].
Turning to `CC(C)(O)C#CC(C)(C)O`, the result in experiment [1], in experiment [2], in experiment [3] and in experiment [5] was inactive.
Regarding `CCC(COC(=O)CCS)(COC(=O)CCS)COC(=O)CCS`, the outcome in experiment [1], in experiment [2] and in [5] was inactive. In addition, in experiment [3], the concentration at half-maximal activity (AC50) is 72.1 µM (active).
As for `CCOC(=O)[C@@H](N)CS`, the call in experiment [1], in experiment [2], in [3], in experiment [5] and in experiment [6] was inactive.
Turning to `CCC[C@H](N[C@@H](C)C(=O)N1[C@H](C(=O)O)C[C@@H]2CCCC[C@@H]21)C(=O)OCC`, the compound was classed as inactive in experiment [1], in [2], in experiment [3], in experiment [5], in experiment [6] and in experiment [8]. The outcome in [9] and in experiment [10] was inactive.
As for `CSCCC(N)C(=O)O` (stereo not given), the call in experiment [1], in experiment [2], in experiment [3], in experiment [7] and in [6] was inactive.
As for `CCCC(=O)O[C@]1(C(=O)COC(=O)CC)[C@@H](C)C[C@H]2[C@@H]3CCC4=CC(=O)C=C[C@]4(C)[C@@]3(F)[C@@H](O)C[C@@]21C`, the call in [1], in [2] and in experiment [4] was inactive.
On to `COCC(=O)Nc1c(I)c(C(=O)NCC(O)CO)c(I)c(C(=O)N(C)CC(O)CO)c1I` (stereo not given), for which the compound was classed as inactive in experiment [1], in [2], in experiment [3], in [5] and in experiment [6].
For the compound `COc1ccc(CCN(C)CCCC(C#N)(c2ccc(OC)c(OC)c2)C(C)C)cc1OC` (stereo not given), the compound was classed as inactive in [1], in [2], in experiment [4], in experiment [5], in experiment [8] and in [9]. Further, the compound was classed as inactive in [10], in [11], in [12], in experiment [13] and in experiment [14]. The AC50 in [4] is 39.2 µM (active).
For the compound `CCCc1nn(C)c2c(=O)[nH]c(-c3cc(S(=O)(=O)N4CCN(C)CC4)ccc3OCC)nc12`, the compound was classed as inactive in experiment [1], in [2], in experiment [3] and in experiment [5].
As for `Nc1ccccc1S(=O)(=O)c1ccccc1`, the outcome in experiment [1], in experiment [2], in [3], in [7], in experiment [5] and in [6] was inactive. The outcome (in the experiment with PGR (gene 5241); in [15]; in experiment [16]) was inactive.
